Measurements: PubChem BioAssay (NCI)
This is part of a sample that, as a whole, favours compounds with a hit. Of some 83,000 tested, about 20% had one in any assay.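 Single-dose data. Exposure time 48 hours. Values below 10 considered active.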 The source made the active and inactive calls.

Key:
Assay in all cases: NCI-60 one-dose screen, 48 h (100 = growth as untreated, 0 = no growth, -100 = all killed)
Conditions in all cases: 10 µM unless noted
DU-145 prostate = tested on: DU-145 prostate
K-562 leukemia = tested on: K-562 leukemia
MALME-3M melanoma = tested on: MALME-3M melanoma
MDA-MB-231 breast = tested on: MDA-MB-231 breast
RXF 393 renal = tested on: RXF 393 renal
SF-268 CNS = tested on: SF-268 CNS
SF-295 CNS = tested on: SF-295 CNS
SF-539 CNS = tested on: SF-539 CNS
UACC-257 melanoma = tested on: UACC-257 melanoma
M14 melanoma = tested on: M14 melanoma

Measured: growth

Cc1cnc(C(=O)Nc2nc3ccc(S(=O)(=O)Nc4ccc(C(C)(C)C)cc4)cc3[nH]2)cn1
inactive: DU-145 prostate 12.4% | K-562 leukemia 11.4% | MALME-3M melanoma 43.8% | MDA-MB-231 breast 30.6% | SF-268 CNS 48.1% | SF-295 CNS 21.9% | UACC-257 melanoma 59.1%
active: RXF 393 renal -13.9% | SF-539 CNS -33.6% | M14 melanoma 1.89%

CC(C)N1C(=O)S/C(=C2/SC(=O)N(C(C)C)C2=O)C1=O
inactive: DU-145 prostate 91.8% | K-562 leukemia 94.4% | MALME-3M melanoma 90.4% | MDA-MB-231 breast 76.2% | RXF 393 renal 99.2% | SF-268 CNS 94.8% | SF-295 CNS 101% | SF-539 CNS 86.4% | UACC-257 melanoma 99% | M14 melanoma 93%

O=C1Nc2cc(-c3ccc(NC(=O)C4CC4)cc3)ccc2/C1=C/c1ccc[nH]1
inactive: DU-145 prostate 105% | K-562 leukemia 98.4% | MALME-3M melanoma 98.5% | MDA-MB-231 breast 99.5% | RXF 393 renal 108% | SF-268 CNS 104% | SF-295 CNS 101% | SF-539 CNS 90.7% | UACC-257 melanoma 116% | M14 melanoma 99.3%

CN(C)c1ccc(C2C(C#N)=C(/N=C/c3ccccc3)Oc3c2ccc2ccccc32)cc1 (stereo not given)
inactive: DU-145 prostate 87.8% | K-562 leukemia 17.1% | MALME-3M melanoma 77.8% | MDA-MB-231 breast 58.1% | RXF 393 renal 75.9% | SF-268 CNS 66.5% | SF-295 CNS 49.5% | SF-539 CNS 68.6% | UACC-257 melanoma 82.7% | M14 melanoma 59.4%

O=C(NO)c1ccc(-n2nc(-c3ccccc3)c3ccccc32)cc1
inactive: DU-145 prostate 38.4% | K-562 leukemia 37.8% | MALME-3M melanoma 57% | MDA-MB-231 breast 40.3% | RXF 393 renal 36.5% | SF-268 CNS 54.7% | SF-295 CNS 80.9% | SF-539 CNS 49.3% | UACC-257 melanoma 78.5% | M14 melanoma 57.2%

CCOC(=O)c1cc(C(=O)c2ccc(OC)cc2)n2ccc(/C=C/c3cc[n+](CC(=O)c4ccc(OC)cc4)cc3)cc12
active: K-562 leukemia -15.2%
inactive: DU-145 prostate 75% | MALME-3M melanoma 92.1% | MDA-MB-231 breast 72.1% | RXF 393 renal 99.9% | SF-268 CNS 94.5% | SF-295 CNS 104% | SF-539 CNS 92.9% | UACC-257 melanoma 111% | M14 melanoma 75.4%

NC(=NCCCOc1ccc(F)cc1)Nc1ccc(Cl)cc1
inactive: DU-145 prostate 25% | K-562 leukemia 64.7% | MALME-3M melanoma 54.6% | MDA-MB-231 breast 53.7% | RXF 393 renal 73.6% | SF-268 CNS 49.9% | SF-295 CNS 47.5% | SF-539 CNS 59.7% | UACC-257 melanoma 13.4% | M14 melanoma 52.7%

Cc1ccc(NC(C(=O)c2ccccc2)c2ccccc2)cc1 (stereo not given)
active: MALME-3M melanoma -2.02%
inactive: DU-145 prostate 58.2% | K-562 leukemia 46.5% | MDA-MB-231 breast 72.4% | RXF 393 renal 95.2% | SF-268 CNS 68.6% | SF-295 CNS 53.2% | SF-539 CNS 78.4% | UACC-257 melanoma 10.5% | M14 melanoma 77.6%

COc1cc2oc(-c3cccc(C(=O)Nc4ccc(Cl)cc4)c3)cc(=O)c2c(O)c1OC
inactive: DU-145 prostate 62.9% | K-562 leukemia 69.4% | MALME-3M melanoma 68.4% | MDA-MB-231 breast 55.8% | RXF 393 renal 41.3% | SF-268 CNS 28.6% | SF-295 CNS 52% | SF-539 CNS 55% | UACC-257 melanoma 83.2% | M14 melanoma 69.8%

COc1cc2c(=O)n(CCN(C)C)c3c4cc5c(cc4ccc3c2cc1OC)OCO5
inactive: K-562 leukemia 12.1%
active: DU-145 prostate 3.59% | MALME-3M melanoma -63.6% | MDA-MB-231 breast -21.6% | RXF 393 renal -84.6% | SF-268 CNS 0.0226% | SF-295 CNS 3.79% | SF-539 CNS -39.9% | UACC-257 melanoma -33.4% | M14 melanoma -56.7%

O=C(Nc1ccc(-c2ccc3c(c2)NC(=O)/C3=C\c2ccc[nH]2)cc1)NC1CC1
inactive: DU-145 prostate 103% | K-562 leukemia 92.5% | MALME-3M melanoma 105% | MDA-MB-231 breast 101% | RXF 393 renal 99.1% | SF-268 CNS 103% | SF-295 CNS 90.8% | SF-539 CNS 71.5% | UACC-257 melanoma 117% | M14 melanoma 94%

CNCCn1c(=O)c2cc(OC)c(OC)cc2c2ccc3cc4c(cc3c21)OCO4
active: DU-145 prostate 5.52% | K-562 leukemia 2.28% | MALME-3M melanoma -85.3% | MDA-MB-231 breast 0.962% | RXF 393 renal -76.1% | SF-295 CNS 6.74% | SF-539 CNS -30.4% | UACC-257 melanoma -76.3% | M14 melanoma -50.5%
inactive: SF-268 CNS 11.9%

COc1cccc(-c2nc3occn3c2-c2ccnc(NCCNS(=O)(=O)c3ccc(C(F)(F)F)cc3)n2)c1
inactive: DU-145 prostate 96.4% | K-562 leukemia 71.6% | MALME-3M melanoma 107% | MDA-MB-231 breast 87.2% | RXF 393 renal 90.8% | SF-268 CNS 88.2% | SF-295 CNS 99.1% | SF-539 CNS 104% | UACC-257 melanoma 121% | M14 melanoma 102%

CCOC(=O)c1cc(C(=O)c2ccc(OC)c(OC)c2)n2c1ccc1ccccc12
inactive: DU-145 prostate 109% | K-562 leukemia 86.8% | MALME-3M melanoma 93.8% | MDA-MB-231 breast 66.9% | RXF 393 renal 95.7% | SF-268 CNS 81% | SF-295 CNS 96.9% | SF-539 CNS 99.9% | UACC-257 melanoma 107% | M14 melanoma 102%
